Our source for the composite z-score and z-score values is PubChem BioAssay.

Experiment [1] can be described thus: anti-His antibody binders, primary screen, artefact control for SMM control protein annotation, biochemical, small-molecule microarray, 635 nm fluorescence (AID 1128).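 Note: score merges feature fluorescence with signal-to-noise for each printed compound spot.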 Conditions: anti-His Alexa647 antibody binding, higher = more signal.
The subject of experiment [2] is Human papillomavirus type 1a E7 protein (residues 1-88). The experiment can be described thus: HPV1a E7 small-molecule binders, primary screen, biochemical, small-molecule microarray, residues 1-88, 635 nm (AID 1129). Particulars: small-molecule microarray binding, fluorescence 635 nm; higher = more signal.
The target of experiment [3] is Focal adhesion kinase 1 (Homo sapiens) (UniProt Q05397). Description: small-molecule microarray binders of FAK, primary screen, biochemical, 635/667 nm fluorescence, BSA, DTT (AID 1130).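 Note: composite of spot emission at 667 nm and signal to noise over triplicate slides.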 Particulars: PTK2 binding, 635 nm fluorescence, higher = more signal.
Focal adhesion kinase 1 (Homo sapiens), sequence (Q05397 whole entry, looked up): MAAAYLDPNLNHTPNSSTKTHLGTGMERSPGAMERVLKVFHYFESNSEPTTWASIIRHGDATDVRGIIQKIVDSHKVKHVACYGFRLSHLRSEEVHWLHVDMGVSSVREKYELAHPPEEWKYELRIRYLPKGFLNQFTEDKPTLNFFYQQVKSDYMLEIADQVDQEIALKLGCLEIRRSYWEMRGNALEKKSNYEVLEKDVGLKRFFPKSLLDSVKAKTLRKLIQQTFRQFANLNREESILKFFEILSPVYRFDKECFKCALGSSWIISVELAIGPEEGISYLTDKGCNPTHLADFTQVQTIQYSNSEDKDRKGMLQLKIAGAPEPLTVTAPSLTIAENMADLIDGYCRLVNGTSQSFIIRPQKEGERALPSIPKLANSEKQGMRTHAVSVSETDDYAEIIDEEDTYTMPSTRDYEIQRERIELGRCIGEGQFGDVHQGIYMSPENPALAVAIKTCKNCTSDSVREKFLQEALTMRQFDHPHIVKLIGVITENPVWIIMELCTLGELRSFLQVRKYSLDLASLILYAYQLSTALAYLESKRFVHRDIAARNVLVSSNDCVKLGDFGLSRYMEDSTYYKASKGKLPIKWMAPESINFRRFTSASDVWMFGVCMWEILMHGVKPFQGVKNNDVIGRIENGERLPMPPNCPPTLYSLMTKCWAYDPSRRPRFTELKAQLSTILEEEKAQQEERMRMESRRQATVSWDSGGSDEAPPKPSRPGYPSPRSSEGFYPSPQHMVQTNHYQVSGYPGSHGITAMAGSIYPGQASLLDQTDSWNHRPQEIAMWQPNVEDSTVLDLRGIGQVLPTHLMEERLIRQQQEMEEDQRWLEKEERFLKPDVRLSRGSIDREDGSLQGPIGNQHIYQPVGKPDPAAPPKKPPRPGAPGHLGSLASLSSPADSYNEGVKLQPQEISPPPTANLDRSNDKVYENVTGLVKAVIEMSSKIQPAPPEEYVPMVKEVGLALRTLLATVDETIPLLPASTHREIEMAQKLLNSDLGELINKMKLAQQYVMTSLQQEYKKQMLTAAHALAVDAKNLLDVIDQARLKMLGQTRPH
Experiment [4] has as its system Fibrinogen (Alexa647-labelled). Description: fibrinogen binders on compound microarrays, profiling panel, artefact control for SMM control-protein annotation, biochemical, small-molecule microarray, 635/667 nm fluorescence (AID 1131).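 Note: z-score merges 667 nm fluorescence with per-spot signal-to-noise over triplicate slides.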 Conditions: fibrinogen-A647 binding fluorescence, higher = more signal.
For experiment [5], the target named is Follistatin (Homo sapiens) (UniProt P19883). Description: follistatin binders on small-molecule microarrays, primary screen, biochemical, small-molecule microarray, 635/667 nm fluorescence (AID 1132). Conditions: FST binding, 635 nm fluorescence, higher = more signal.
Follistatin (Homo sapiens), sequence (P19883 whole entry, looked up): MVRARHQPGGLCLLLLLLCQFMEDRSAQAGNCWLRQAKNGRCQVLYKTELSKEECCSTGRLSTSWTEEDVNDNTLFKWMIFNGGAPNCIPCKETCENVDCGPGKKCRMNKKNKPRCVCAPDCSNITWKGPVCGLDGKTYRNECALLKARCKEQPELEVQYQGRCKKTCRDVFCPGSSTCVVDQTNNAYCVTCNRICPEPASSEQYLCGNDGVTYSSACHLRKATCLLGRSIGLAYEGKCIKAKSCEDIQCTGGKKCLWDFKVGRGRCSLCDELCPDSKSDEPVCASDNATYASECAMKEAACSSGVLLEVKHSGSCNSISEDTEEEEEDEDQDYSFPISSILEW
Experiment [6] addresses Fibroblast growth factor 2 (Homo sapiens) (UniProt P09038). Description: FGF2 binders on small-molecule microarrays, primary screen, biochemical, small-molecule microarray, 635/667 nm fluorescence (AID 1133). Particulars: small-molecule microarray binding, FGF2, fluorescence 635/667; higher = more signal.
Experiment [7] can be described thus: mitochondrial membrane potential change in A549 cells, profiling panel, cell-based, JC-1 fluorescence, basal, 24 h, 100 nL (AID 1138).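 Note: A549 lung adenocarcinoma cells under basal conditions with no added stimulus; test concentration not given here.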 Particulars: higher = more signal.
In a further experiment the test system is Lefty1. Description: Lefty1 binders on small-molecule microarrays, primary screen, biochemical, small-molecule microarray, 635/667 nm fluorescence (AID 1139). Particulars: small-molecule microarray binding, fluorescence 635/667; higher = more signal.
The subject of experiment [8] is wheat germ agglutinin (Triticum aestivum), Alexa647-labelled. The experiment can be described thus: wheat germ agglutinin binders on compound microarrays, profiling panel, artefact control for SMM control-protein annotation, biochemical, small-molecule microarray, 635/667 nm fluorescence (AID 1140).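 Note: score merges 667 nm feature emission with signal to noise over triplicate slides.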 Conditions: WGA-A647 binding, 635 nm fluorescence, higher = more signal.

Experiment [9] has as its target Luciferin 4-monooxygenase (Photinus pyralis) (UniProt P08659). Description: firefly luciferase enzyme inhibitors, primary screen, biochemical, luminescence, purified enzyme, 2006 set (AID 1141).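 Note: cell-free assay with purified firefly luciferase at 100 ng per well in PBS; test concentration not given here.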 Conditions: SteadyGlo luminescence, 30 min, higher = more signal, called active from +8 up or from −8 down.

Calls of active or inactive are those of the source.

Luciferin 4-monooxygenase (Photinus pyralis), sequence (P08659 whole entry, looked up): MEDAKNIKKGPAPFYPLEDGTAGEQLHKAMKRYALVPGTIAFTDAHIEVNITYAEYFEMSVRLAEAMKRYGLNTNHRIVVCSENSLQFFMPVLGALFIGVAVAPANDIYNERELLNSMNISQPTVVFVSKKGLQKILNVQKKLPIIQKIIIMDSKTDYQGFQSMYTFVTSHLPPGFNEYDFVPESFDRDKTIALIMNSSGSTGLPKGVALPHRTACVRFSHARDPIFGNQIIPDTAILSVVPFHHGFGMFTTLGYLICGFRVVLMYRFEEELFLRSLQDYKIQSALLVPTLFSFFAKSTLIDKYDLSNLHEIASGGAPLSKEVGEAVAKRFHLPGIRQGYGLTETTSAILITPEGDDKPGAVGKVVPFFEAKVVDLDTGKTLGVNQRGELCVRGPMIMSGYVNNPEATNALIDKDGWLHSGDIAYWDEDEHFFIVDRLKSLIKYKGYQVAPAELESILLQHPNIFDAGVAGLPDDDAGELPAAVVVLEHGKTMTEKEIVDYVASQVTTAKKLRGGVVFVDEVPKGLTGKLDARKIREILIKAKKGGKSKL
Fibroblast growth factor 2 (Homo sapiens), sequence (P09038 whole entry, looked up): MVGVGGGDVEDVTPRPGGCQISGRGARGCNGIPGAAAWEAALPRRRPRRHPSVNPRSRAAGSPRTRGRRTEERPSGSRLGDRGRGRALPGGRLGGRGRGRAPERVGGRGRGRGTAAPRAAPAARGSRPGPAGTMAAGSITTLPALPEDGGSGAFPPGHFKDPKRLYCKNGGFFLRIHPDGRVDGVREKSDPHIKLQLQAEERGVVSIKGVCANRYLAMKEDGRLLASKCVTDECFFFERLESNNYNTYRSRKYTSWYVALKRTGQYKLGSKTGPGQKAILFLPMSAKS

As to `O=C(O)[C@]1(CCS(=O)(=O)c2ccccc2)N=C(c2ccc(OCCCO)cc2)O[C@@H]1c1ccccc1`, the composite z-score in experiment [1] is 0.367; in [2], 0.228; in experiment [3], 0.221; in experiment [4], 0.447; in experiment [5], -0.029; in experiment [6], -0.0377. The composite z-score is -0.655 with Lefty1 and 1.36 in experiment [8]. For the same compound, the z-score in [7] was 0.0511; in experiment [9], -1.87 (inactive).
Consider `O=[N+]([O-])c1ccc(C[n+]2ccc(-c3ccc(CO)cc3)cc2)o1`, for which the composite z-score in experiment [1] is 1.38; in [2], 0.148; in experiment [3], 0.197; in [4], -0.0943; in [5], 1.34; in [6], 0.59. The figures for the composite z-score (with Lefty1; in experiment [8]) were 0.362 and 1.17, respectively. Further, the figures for the z-score in experiment [7] and in experiment [9] were -0.93 and -0.208 (inactive), respectively.
On to `CCOC(=O)C1=CC[C@@H](c2cccc(Br)c2)N(S(=O)(=O)c2ccc(C)cc2)[C@H]1c1ccc([N+](=O)[O-])cc1`, for which the composite z-score was 0.822 in experiment [1]; 1.22 in [2]; 0.359 in experiment [3]; 1.01 in experiment [4]; 0.782 in experiment [5]; 0.873 in experiment [6]. Also, the composite z-score stood at 0.726 in the experiment with Lefty1 and 0.743 in [8]. For the same compound, the z-score in [7] is 1.99; in experiment [9] it was 1.96 (inactive).
Take `CCCCC(CC)C(O)C1C=CC2C(=O)NC(=O)C2N1Nc1ccccn1` (stereo not given): the composite z-score is 2.27 in experiment [1]; 1.17 in experiment [2]; 0.178 in [3]; 1 in [4]; 0.962 in experiment [5]; -0.539 in [6]. Also, the composite z-score with Lefty1 turned out to be 0.21; in experiment [8], 1.21. Besides, the z-score in experiment [7] was 0.933; in experiment [9], -1.55 (inactive).
As to `CCOC(=O)C1=CC[C@@H](c2ccccc2)N(S(=O)(=O)c2ccc(C)cc2)[C@H]1C=C(C)C`, the composite z-score in experiment [1] is 0.875; in experiment [2], 1.22; in [3], 0.503; in [4] it was 0.911; in experiment [5], 0.97; in experiment [6], 0.481. In addition, the composite z-score is 0.811 in the experiment with Lefty1 and 0.546 in experiment [8]. Moreover, the z-score in experiment [7] is 2.58; in experiment [9] it was 2.12 (inactive).
As for `[N-]=[N+]=Nc1ccccc1[C@@H]1OC(c2ccc(OCCCO)cc2)=N[C@]1(CCS(=O)(=O)c1ccccc1)C(=O)NCc1ccccc1`, the composite z-score in experiment [1] is 1.13; in experiment [2], 0.742; in [3], 1.03; in experiment [4] it was 0.982; in [5], 1.3; in [6] it was 1.06. The values for the composite z-score (in the experiment on Lefty1; in [8]) were -0.141 and 1.2, respectively. For the same compound, the z-score in experiment [7] is 0.27; in [9], -11.9 (active).
Take `O=C1C2C=CC(C(O)c3ccccn3)N(Nc3ccccc3)C2C(=O)N1c1ccccc1` (stereo not given): the composite z-score in experiment [1] is 0.0213; in experiment [2] it was 0.0731; in experiment [3], 0.478; in [4], 0.339; in experiment [5] it was 0.0784; in experiment [6], -0.424. Moreover, the results for the composite z-score (with Lefty1; in [8]) were 0.144 and 1.14, respectively. The figures for the z-score in experiment [7] and in [9] were 0.327 and -1.08 (inactive), respectively.
As to `CCCCC(=C=CC[C@H](O)c1cccc(OCCO)c1)C[C@H](O)COCc1ccccc1`, the composite z-score in experiment [1] is -0.178; in experiment [2], 0.101; in experiment [3], 0.105; in [4], -0.606; in [5] it was 0.0306; in experiment [6], -0.473. Further, the composite z-score with Lefty1 was found to be 0.743; in [8], 0.435. Besides, the z-score is 0.396 in [7] and -0.352 (inactive) in [9].
`COc1ccc([Si](C)(C)[C@@H]2[C@@H](CC(=O)N(CCO)Cc3ccccc3)O[C@]3(C(=O)N(Cc4ccc(N5CCOC5=O)cc4)c4ccccc43)[C@H]2C)cc1`: the composite z-score in [1] is 1.56; in experiment [2] it was 0.595; in experiment [3], 0.294; in experiment [4], 0.631; in experiment [5] it was 1.17; in [6], 1.05. Moreover, the composite z-score was 1.48 in the experiment on Lefty1 and 0.415 in experiment [8]. The figures for the z-score in experiment [7] and in [9] were -0.147 and -0.356 (inactive), respectively.
Regarding `C=CCC(OC(C)=O)[C@@H]1[C@@H](N(Cc2cc3ccccc3o2)C(=O)Cc2ccc(OC)cc2)c2cc(OCCCO)ccc2N1C(=O)c1ccc(-c2ccccc2)cc1` (stereo not given in full), the composite z-score in experiment [1] is -0.316; in experiment [2], -0.313; in [3], 0.107; in experiment [4] it was -0.203; in experiment [5], 0.352; in [6], 0.133. Further, the results for the composite z-score (with Lefty1; in [8]) were -0.492 and -0.272, respectively. For the same compound, the z-score is 0.94 in [7] and -0.52 (inactive) in experiment [9].
Take `COCCCNC(=O)[C@@]1(Cc2ccccc2CN=[N+]=[N-])N=C(c2ccc(OCCCO)cc2)O[C@H]1c1ccccc1N=[N+]=[N-]`: the composite z-score in [1] is 2.29; in [2], 1.19; in experiment [3], 0.543; in experiment [4], 0.931; in [5], 1.35; in experiment [6], 1.18. Moreover, the values for the composite z-score (with Lefty1; in experiment [8]) were 0.0538 and 1.2, respectively. Further, the z-score in experiment [7] is 3.53; in [9], -4.87 (inactive).
On to `COCCOC(=O)N1C(=O)[C@@]2(c3cc(C#CCC(C(=O)OC)C(=O)OC)ccc31)[C@H](C(=O)N1CCCCCCC1)[C@H]1C(=O)O[C@H](c3ccccc3)[C@H](c3ccccc3)N1[C@@H]2c1ccc(O)cc1`, for which the composite z-score in [1] worked out at 2.63; in experiment [2] it was 1.16; in [3], 0.598; in experiment [4] it was 0.59; in experiment [5], 1.07; in experiment [6], 1.5. Moreover, the composite z-score turned out to be 0.972 in the experiment with Lefty1 and 1.13 in [8]. Also, the z-score in [7] was -0.909; in experiment [9], 0.414 (inactive).
For the compound `COc1ccc(C(=O)Nc2ccc(CN3C(=O)[C@]4(O[C@H](CCn5cc([C@H](O)c6ccccc6)nn5)[C@@H]([Si](C)(C)c5ccc(OC)cc5)[C@@H]4C)c4ccccc43)cc2)cc1`, the composite z-score in [1] is -0.271; in [2], -0.303; in [3] it was -0.288; in experiment [4] it was 0.107; in experiment [5], 0.971; in [6], -0.224. Besides, the composite z-score stood at 0.444 with Lefty1 and 0.849 in experiment [8]. Besides, the values for the z-score in [7] and in experiment [9] were 0.496 and -0.363 (inactive), respectively.
